ATXN2 expr inh: ATXN2 expression inhibition. HEK-293 ATXN2-luciferase reporter, luminescence, 24 h. Potency, µM (series often up to 57 µM), for inactives: at the top dose activity change, negative = inhibition, actives largely listed as inhibitors. 360,000 compounds, 0.72% hits. AID 1745845; also: % is scaled to controls: 0 for no effect and ±100 for the full control effect; nearly all actives have a fitted effect of over 55% in size
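qHTS (up to 57 uM final) was run with 24 h compound exposure of reporter cells at 37 °C. Each well was multiplexed: SteadyGlo luminescence measured ATXN2-luciferase expression after a fluorogenic Gly-Phe-AFC viability readout (25 uM final).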
HepG2 tox: counter-screen for TGF-b inhibitors: cytotoxicity in HepG2 cells | Potency, µM (titrated, usually from 46.1 µM), for the others: at the top dose activity change, negative = cytotoxicity, most hits filed as cytotoxic | AID 588856 | 410,000 compounds, 0.76% hits | HepG2 CAGA-GFP viability, ATP luminescence, 18 h
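HepG2 CAGA-GFP cells (1000/well, DMEM with 1% FBS) received compound, then TGF-beta at 500 pg/mL final, and were incubated 18 hours at 37 degrees C. Viability was read by CellTiter-Glo luminescence. Media-only wells were set as complete cell-killing and DMSO as no toxicity.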
HT1080-NT tox: kills 2HG-producing HT-1080-NT fibrosarcoma cells; Potency, µM (highest dose often 46.1 µM), without a hit: at the highest dose activity, negative = less viability, usual class: cytotoxic; 360,000 compounds, 1.6% hits; HT-1080-NT fibrosarcoma viability, CellTiter-Glo ATP luminescence, 48 h;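 also: NT is the 2HG producing partner of a matched IDH1 knockdown line; 0% = DMSO-treated cells and -100% = media-only wells without cells; nearly all actives have a fitted effect of over 55% in size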
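Luminescent CellTiter-Glo readout after 48 hours of compound exposure at 37 degrees C defined viability of HT-1080-NT cells. Activity was normalized to DMSO wells and cell-free media wells; concentration-response curves were fitted and assigned curve classes.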
TGFb SMAD3 inh: inhibitors of TGF-b signaling; HepG2 CAGA-GFP TGF-b/SMAD3 reporter, GFP fluorescence, 18 h; TGF-beta stimulated, 500 pg/mL final; 410,000 compounds, 1.2% hits; Potency, µM (doses to about 46.1 µM), without a hit: at the top dose activity, negative = inhibition, hits mostly inhibitors; also: % is scaled to controls: 0 for no effect and ±100 for the full control effect; nearly all actives have a fitted effect of over 65% in size
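Inhibition was scored as loss of TGF-beta-induced (500 pg/mL final, 18 hours, 37 degrees C) GFP in HEPG2 cells carrying a CAGA-GFP reporter, in DMEM with 1% FBS. Well GFP was summed per cell; Activity was normalised to unstimulated and stimulated DMSO wells, then concentration-response fitting.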
S2 tox: cell viability loss in ATXN counter-screen | AID 651635 | 400,000 compounds, 0.49% hits | S2 cells (HEK-293 line with an ATXN2-luciferase reporter) viability, CellTiter-Fluor protease fluorescence, 24 h | Potency, µM (doses to about 56.7 µM), usual class: cytotoxic; also: nearly all actives have a fitted effect of over 40% in size
HT1080 IDH1KD tx: toxicity to HT-1080 IDH1 knockdown cells (counter line) | HT-1080 IDH1 knockdown viability, ATP luminescence, 48 h | Potency, µM (highest dose often 46.1 µM), inactives show top-dose activity, negative = toxicity, usual class: cytotoxic | 360,000 compounds, 2% hits | AID 686971;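 also: 0% = DMSO wells and -100% = cell-free medium wells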
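After a 2 h attachment period, IDH1KD HT-1080 cells took pin-transferred compound for 48 h at 37 °C; ATP-based luminescence after 10 min room-temperature reagent incubation reported viability.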
The depositor's hits bear a star; i = inactive; ? = inconclusive; . = not tested or not shown; [ ] = dose if it differs, or a comment. Sampled rows, rich in hits. Any-hit rate of the full collection: about 3.9%. Calls follow the shape of the dose curve; as a rule, active = well fitted curve in the direction sought with a large enough effect; inconclusive = small, poorly fitted or top-dose-only effect, or another doubt; inactive = no such curve, though single readings can be large; an effect the other way counts as inactive or inconclusive. Potency is read from the fitted curve at half-maximal effect.

SMILES	ATXN2 expr inh	HepG2 tox	HT1080-NT tox	TGFb SMAD3 inh	S2 tox	HT1080 IDH1KD tx
CCOC(=O)/C=C1\CN(Cc2ccc(OC)cc2)S(=O)(=O)c2ccc(C(F)(F)F)cc21	.	-31.3%	.	?	.	.
O=C(Cn1c(=O)n(Cc2nc(-c3ccccc3)no2)c(=O)c2ccccc21)Nc1cccc(C(F)(F)F)c1	.	-37.1%	.	?	.	.
Cc1ccc(-c2ccccc2NC(=O)CCl)o1	-7.0%	-6.4%	0.5%	-9.4%	i	1.1%[9.24 µM]
CC(C)c1nc(C(=O)N2CCOc3ccc(CN4CCN(c5ccccn5)CC4)cc3C2)cs1	.	.	.	.	i	.
O=C(CSc1ccc(Cl)cc1)Nc1cccc(-c2nc3ccccc3[nH]2)c1	0.0%	-14.2%	-25.6%	?	?	?
COCCCNCCCOc1ccc(Cl)cc1C(C)(C)C	?	15.8µM*	?	?	?	20.6µM*
O=[N+]([O-])c1ccc(NC(=S)NCCc2ccccc2)cc1	21.1%[11.3 µM]	-24.1%	?	?	i	?
COCCNC(=O)c1nn(-c2ccc(Cl)cc2)nc1CO	.	-19.0%	.	-8.2%	.	.
CCCCCCc1cc2cc(S(=O)(=O)c3ccc(F)c(Cl)c3)c(=O)oc2cc1O	?	-46.7%	16.4µM*	-47.0%	.	?
COC(=O)c1cnc(Oc2ccc(NC(=O)NC(=O)c3c(OC)cccc3OC)cc2)cc1C(F)(F)F	37.5%	4.6%	?	?	i	1.3µM*
O=C1CN(C(=O)Cn2ncc(Cl)c(Cl)c2=O)c2ccccc2N1	?	0.7%	4.61µM*	-17.5%	?	4.11µM*
S=C(NCCCN1CCOCC1)N1CCN(c2nc(-c3ccc(Cl)cc3)cs2)CC1	3.16µM*	11.2µM*	?	12.6µM*	.	?
CN(Cc1ccc(F)cc1)C(=O)C(c1ccccc1)c1ccccc1	-10.2%	-6.0%	-0.4%	-6.5%	i	-5.1%
COc1ccccc1C(=O)Nc1nc2ccccc2[nH]1	0.316µM*	2.82µM*	1.46µM*	-6.7%	i	1.3µM*
O=C(O[C@H]1[C@H](Cc2ccccc2)NS(=O)(=O)[C@H]2C[C@@H]3C=C[C@]12O3)c1ccccc1Br	.	10.0%	.	-4.6%	.	.
Cc1ccc(-n2nc(CO)c(C(=O)NCCCCc3ccccc3)n2)cc1C	.	-11.6%	.	0.0%	.	.
CCCCN(C=O)c1c(CC)nc2c(OCC3CCCCC3)cccn12	?	-39.4%	?	12.6µM*	?	-27.3%
COc1ccc(S(=O)(=O)Nc2ccc3c(c2)CCCN3S(=O)(=O)c2ccc(C)cc2)cc1F	?	0.8%	.	?	?	.
Cc1cc(F)ccc1S(=O)(=O)Nc1ccc2c(c1)CCCN2C(=O)c1cccs1	?	-37.7%	.	15.8µM*	.	.
O=C1NC(Cc2ccccc2)c2nc3cc(F)ccc3c(=O)n2-c2cc3ccccc3cc21 (configuration not stated)	-22.4%	-18.2%	?	9.4%	?	16.4µM*
CC(C)c1ccc(C2c3c(-c4ccccc4O)n[nH]c3C(=O)N2Cc2ccncc2)cc1 (configuration not stated)	-8.2%	-54.1%	.	?	31.6µM*	.
CCCCN(CCCNc1ncnc2nc[nH]c12)c1ccccc1	?	3.16µM*	-3.7%	?	?	-7.7%
C=CCOc1ccc(/C=N/N2C(=O)C(CC(=O)Nc3ccc(F)cc3F)SC2=NC)cc1 (configuration not stated)	-30.0%	-61.3%	14.6µM*	?	?	?
COc1ccc2[nH]c(C(=O)N/N=C/c3ccc(OC)c(O)c3)cc2c1	35.4%	-15.5%	0.581µM*	-9.2%	i	1.16µM*
CC(C)(C)NCC(=Cc1ccccc1)C(=O)c1ccccc1	8.44µM*	-100.0%	6.51µM*	8.91µM*	10.6µM*	5.8µM*
COc1ccc(NC(=O)Nc2nc(C(N)CC(C)C)cs2)cc1 (configuration not stated)	-35.6%	-44.6%	?	?	i	?
Cc1cc(/C=C(\C#N)C(=O)NC2CCCCCC2)c(C)[nH]1	41.2%	-3.6%	-8.5%	11.1%	i	-18.8%

High-throughput results (PubChem)
